68 compounds from publication PMC4336329 (PLoS ONE, 2015) can be followed below.

About 14,000 (4.5%) of roughly 310,000 compounds showed an effect of 50% or more. The effect is printed as a negative number. The sample as a whole holds a higher share of strong results than the screen did.
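Further: peak tail current of the secondary pulse compared with the same well before compound.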

This assay deals with human ether-à-go-go-related gene (hERG) potassium channel (human, UniProt Q12809). Put plainly: primary screen, population patch clamp on CHO cells stably expressing hERG; higher = less effect of the substance.
human ether-à-go-go-related gene (hERG) potassium channel, sequence (Q12809 whole entry, looked up): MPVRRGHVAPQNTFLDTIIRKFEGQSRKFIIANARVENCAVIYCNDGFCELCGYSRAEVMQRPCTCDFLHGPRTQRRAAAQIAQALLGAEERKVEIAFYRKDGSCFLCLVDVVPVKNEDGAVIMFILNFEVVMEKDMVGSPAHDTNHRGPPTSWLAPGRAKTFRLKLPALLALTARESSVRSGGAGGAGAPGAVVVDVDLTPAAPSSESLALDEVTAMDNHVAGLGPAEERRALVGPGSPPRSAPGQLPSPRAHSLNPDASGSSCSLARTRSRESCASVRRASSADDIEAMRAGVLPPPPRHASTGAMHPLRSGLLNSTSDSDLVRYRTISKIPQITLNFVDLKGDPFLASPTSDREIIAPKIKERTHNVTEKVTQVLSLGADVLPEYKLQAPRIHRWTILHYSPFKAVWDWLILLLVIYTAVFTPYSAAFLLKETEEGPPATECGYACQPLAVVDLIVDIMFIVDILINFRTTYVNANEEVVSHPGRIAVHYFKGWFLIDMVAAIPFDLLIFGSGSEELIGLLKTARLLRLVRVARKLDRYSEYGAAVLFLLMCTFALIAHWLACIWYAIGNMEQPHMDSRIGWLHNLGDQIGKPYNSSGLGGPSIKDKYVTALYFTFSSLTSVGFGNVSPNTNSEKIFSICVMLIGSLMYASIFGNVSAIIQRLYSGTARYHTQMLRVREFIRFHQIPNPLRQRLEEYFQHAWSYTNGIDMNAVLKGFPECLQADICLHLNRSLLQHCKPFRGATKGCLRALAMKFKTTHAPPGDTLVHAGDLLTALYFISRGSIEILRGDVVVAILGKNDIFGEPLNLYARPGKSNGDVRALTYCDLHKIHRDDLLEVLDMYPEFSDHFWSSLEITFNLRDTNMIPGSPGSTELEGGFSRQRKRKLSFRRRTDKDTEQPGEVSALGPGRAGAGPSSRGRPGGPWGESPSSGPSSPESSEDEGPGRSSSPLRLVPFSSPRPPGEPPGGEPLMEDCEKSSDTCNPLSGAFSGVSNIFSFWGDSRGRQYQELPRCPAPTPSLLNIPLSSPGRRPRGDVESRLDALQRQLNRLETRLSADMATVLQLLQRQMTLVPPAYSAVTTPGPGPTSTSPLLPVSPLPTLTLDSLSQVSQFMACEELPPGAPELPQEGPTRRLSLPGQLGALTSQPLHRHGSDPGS
As to `COc1ccc(C(=O)NCC(=O)OCC(=O)Nc2cc([N+](=O)[O-])ccc2F)cc1`, the “hERG current change (%, negative = inhibition) at 10uM” value was determined as -23.4%.
For the compound `O=C(Nc1nnc(-c2ccc(Cl)cc2)o1)c1cccc(N2C(=O)CCC2=O)c1`, the “hERG current change (%, negative = inhibition) at 10uM” value is 12.2%.
The value for `Cc1cccc(N2C(=O)CN(Cc3sccc3C)C2=S)c1` was -7.83%; that for `COc1cc(C2C(C#N)=C(N)Oc3cc(O)ccc32)cc(OC)c1OC` (centres unmarked) was 4.91%; that for `O=C(CSc1nc2c(c(C(F)(F)F)n1)CCc1ccccc1-2)NCc1ccccc1` was 6.56%.
The value for `CC1CN(S(=O)(=O)c2ccc(C(=O)N(CCCN(C)C)c3nc4cc5c(cc4s3)OCCO5)cc2)CC(C)O1.Cl` (centres unmarked) was -28.8%; that for `CC(CNc1ccc([N+](=O)[O-])cc1)NC(=O)c1ccccc1Br` (centres unmarked) was -50.6%.
The value for `O=C(CNC(=O)c1ccco1)N/N=C/c1cccs1` was 14.9%; that for `Cc1cc(/C(O)=C2\C(=O)C(=O)N(CCN(C)C)C2c2ccncc2)ccc1OCc1ccccc1` (centres unmarked) was 3.21%; that for `O=C1C2CCCCN2C(=O)N1CCCCN1CCN(c2cccc(Br)c2)CC1` (centres unmarked) was -61.4%.
Consider `CS(=O)(=O)c1ccc(C(=O)Nc2cccc(-c3nc4ccccc4[nH]3)c2)cc1`, for which the “hERG current change (%, negative = inhibition) at 10uM” value is 16%.
For `CCOC(=O)N1CCN(c2c(-c3ccc(C)cc3)c(=O)c2=O)CC1`, the “hERG current change (%, negative = inhibition) at 10uM” value is recorded as -29.7%.
The value for `COc1cc(CN2CCN(C(=O)CC(C)C)CC2)c([N+](=O)[O-])cc1OC` was 8.77%.
In the case of `COc1cc(C(=O)OC(C)CN2CCCCC2)cc(OC)c1OC.Cl` (centres unmarked), the “hERG current change (%, negative = inhibition) at 10uM” value is -4.43%.
The value for `O=C1Nc2ccccc2/C1=C/c1ccccc1F` was 26.3%; that for `Cc1cccc(N2CCN(C(C)C(=O)N3CCc4ccccc43)CC2)c1C` (centres unmarked) was 17%.
The value for `O=C(NCCN1CCOCC1)c1ccc(Cl)nc1Cl` was -2.02%; that for `O=C(COC(=O)c1ccccc1[N+](=O)[O-])NNC(=O)c1cccs1` was -15.7%; that for `COc1cccc(CC(=O)NC2CCCN(Cc3ccc(Cl)cc3)C2)c1` (centres unmarked) was -26.3%.
The value for `O=[N+]([O-])c1ccc(N2CCN(C(=S)NC3CCCCC3)CC2)cc1` was -53%; that for `O=C(NC1CC1)C1CCN(C2CCN(Cc3ccccc3C(F)(F)F)CC2)CC1` was -53.1%.
With `Cc1nc2cc(F)ccc2n1C1CCN(Cc2nnnn2CCc2ccccc2)CC1.Cl`, the “hERG current change (%, negative = inhibition) at 10uM” value is reported as -65.7%.
The value for `Cl.O=C(c1ccco1)N1CCN(CCCCOc2ccc(F)cc2)CC1` was -74.4%.
The value for `COc1ccc(NC(=O)CCN2C(=O)c3ccncc3C2=O)cc1OC` was -7.46%; that for `CCn1cc(Cl)c(C(=O)Nc2nc3ccccc3n2CCN2CCCCC2)n1` was -65.5%; that for `Fc1ccccc1N1CCN(c2nc(-c3cccs3)nc3ccccc23)CC1` was 8.57%.
For the compound `O=C(c1cc(F)ccc1F)C1CCCN(Cc2cccc(Cl)c2)C1` (centres unmarked), the “hERG current change (%, negative = inhibition) at 10uM” value is on record as 4.01%.
The value for `Cc1c(N=N/C(C(=O)Nc2ccccc2)=C(/O)c2ccccc2)c(=O)n(-c2ccccc2)n1C` was 8.85%; that for `O=C1C(C=NCCCn2ccnc2)=C(O)c2ccccc21` was -8.86%; that for `COc1ccc(N2CCN(S(=O)(=O)c3ccc4c(c3)N(C(C)=O)CCO4)CC2)cc1` was -18.4%.
On to `CCN(C(=O)CSc1n[nH]c(-c2cccs2)n1)C1CCS(=O)(=O)C1` (centres unmarked), for which the “hERG current change (%, negative = inhibition) at 10uM” value is recorded as 12.2%.
The value for `C[C@]12CCC3C(CC[C@H]4CC(O)CC[C@]34C)C1CC/C2=N/NC(=O)c1ccncc1` (some centres unmarked) was -10.8%; that for `CC(=O)Oc1ccccc1N(C(C)=O)S(=O)(=O)c1ccc2ccccc2c1` was 7.06%.
On to `CCOCC(=O)Nc1ccc(S(=O)(=O)NCCc2ccccc2)cc1`, for which the “hERG current change (%, negative = inhibition) at 10uM” value is -22.9%.
The value for `C=CCN1C(=O)C(C)(C)N(C(=O)c2cccc([N+](=O)[O-])c2)c2ccccc21` was -16.4%.
The value for `CCCCCC(=O)N1CC2(CC(c3cccc(NC(=O)CC(c4ccccc4)c4ccccc4)c3)=NO2)C[C@@H]1C(N)=O` (some centres unmarked) was 11.4%; that for `Cc1cnc(C(=O)OCC(=O)NC2CCCC(C)C2C)cn1` (centres unmarked) was 6.02%.
For the compound `Cc1nc(COc2ccc(C(=O)Nc3ccccc3N3CCOCC3)cc2)cs1`, the “hERG current change (%, negative = inhibition) at 10uM” value was -49.1%.
The value for `Cc1cc(N2CCOCC2)n2cc(-c3ccc(F)cc3)nc2n1` was -69%; that for `Cc1c(NC(=O)COC(=O)/C=C/c2ccc(Cl)cc2)c(=O)n(-c2ccccc2)n1C` was 28.5%.
The value for `Cc1occc1-c1nnc(SCC(=O)NCCc2ccccc2)n1Cc1ccccc1` was -81.1%; that for `CC(Sc1nnc(-c2cccs2)n1-c1ccccc1)C(=O)NCc1ccco1` (centres unmarked) was -79.4%; that for `COc1ccc(OC)c(CN2CCN(C(=O)c3cccc4ccccc34)CC2)c1.O=C(O)C(=O)O` was -2.37%.
The value for `Cc1ccccc1OCC(=O)NC(=S)Nc1ccc(N2CCOCC2)c(Cl)c1` was 15.3%.
Regarding `Cl.c1coc(Cn2nnnc2CN2CCN(C3CCCCC3)CC2)c1`, the “hERG current change (%, negative = inhibition) at 10uM” value turned out to be -41.4%.
The value for `Cc1cc(C(=O)N/N=C/c2sc(N3CCOCC3)nc2-c2ccccc2)c(C)o1` was 8.26%; that for `N#Cc1ccc(CSc2nnc(COc3ccccc3)n2-c2ccccc2)cc1` was -52.3%.
The value for `O=S(=O)(NCC(c1ccc2c(c1)OCO2)N1CCOCC1)c1ccc(Br)cc1` (centres unmarked) was -16%.
The value for `Cc1sc2nc(SCc3ccccc3)n(Cc3ccco3)c(=O)c2c1C` was -2.09%.
With `COc1cccc(OC)c1OC(=O)/C=C/c1ccc(C)o1`, the “hERG current change (%, negative = inhibition) at 10uM” value was found to be 6.2%.
The value for `O=C(Nc1nc2ccccc2n1CCN1CCOCC1)c1ccc(Cl)cc1` was 1.72%; that for `CCc1nc(NCCN2CCOCC2)c2oc3ccccc3c2n1.Cl` was -28.2%; that for `O=C(O)c1ccc(COc2ccccc2[N+](=O)[O-])o1` was 14.8%.
The value for `COc1ccc(C(CNC(=O)c2cc(S(=O)(=O)N3CCCC3)ccc2Cl)N2CCCC2)cc1` (centres unmarked) was -31.6%.
The value for `COc1ccc(NC(=O)CCC(=O)c2ccc(C(C)C)cc2)cc1` was 27.7%; that for `Cn1c(CN2CCCCC2)nc2cc(NS(=O)(=O)c3ccc(F)cc3)ccc21` was -54.2%; that for `Cc1nc2ccc([N+](=O)[O-])cc2c(=O)n1Cc1cccc(Br)c1` was -4.24%.
For `Clc1cc(Br)ccc1OCCN1CCOCC1.O=C(O)C(=O)O`, the “hERG current change (%, negative = inhibition) at 10uM” value came to -2.95%.
The value for `CC1CC(C)CN(C(=O)c2cc(S(=O)(=O)N3CCCCC3)ccc2Cl)C1` (centres unmarked) was -37.7%.
The value for `O=C1CCCC(O)=C1C(C#Cc1ccccc1)C1=C(O)CCCC1=O` was -17.9%; that for `O=C(NCc1ccccn1)C1CC(=O)N(C2CCCC2)C1` (centres unmarked) was 9.62%.
In the case of `O=C(c1ccc(Cl)cc1)N1CCC(C(=O)N2CCCc3ccccc32)CC1`, the “hERG current change (%, negative = inhibition) at 10uM” value is -76.4%.
The value for `COc1ccc(NC(=S)N(CCCN2CCOCC2)C(C)c2cc3cccc(OC)c3o2)cc1` (centres unmarked) was -35.5%; that for `Cc1ccccc1N1CCN(C(=O)CN2C(=O)c3ccccc3C2=O)CC1` was -11.8%; that for `CCN1CCC(n2nccc2NC(=O)c2ccccc2Cl)CC1` was -21%.
The value for `CCOc1ccccc1CNn1cnnc1` was 2.62%; that for `CCc1ccc2nc(N(CCN(C)C)C(=O)c3ccc4ncsc4c3)sc2c1.Cl` was -60.6%.
The value for `O=P(c1ccccc1)(c1ccccc1)c1nc(-c2ccc(Cl)cc2)oc1N1CCOCC1` was -74.1%.
